Assay results: the supplement of paper PMC9262897, “Low-cost anti-mycobacterial drug discovery using engineered E. coli” (Nature Communications, 2022)
Counter-ions that a name gives are not always drawn. ± gives the standard deviation of the averaged measurements.

These molecules were tested on E. coli TESEC Mtb Alr (assay: growth (OD600 after 10 h); higher = more growth (less inhibition)). Settings: arabinose 10000 nM; compound 0.1 mM; raw OD600 reference: median of DMSO wells 0.264, cell-free background 0.041.
Experimental: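 TESEC Mtb Alr E. coli, or the Alr+ wild-type control, in 384-well plates with Prestwick library compounds at 0.1 mM and 1% DMSO, across arabinose induction levels of 1E3 to 1E7 nM. Growth is read as OD600 after 10 h at 37 °C in triplicate biological replicates.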

Q: How did the growth turn out when `COc1ncnc(NS(=O)(=O)c2ccc(N)cc2)c1OC` [Sulfadoxine] was run?
A: The growth was 0.251 ± 0.0051.

Q: `c1ccc(C2CN3CCSC3=N2)cc1` (centres undefined) [Tetramisole hydrochloride] was tested. Which growth did it give?
A: Its growth is 0.259 ± 0.0099.

Q: With `CCCC1O[C@@H]2C[C@H]3[C@@H]4CCC5=CC(=O)C=C[C@]5(C)[C@H]4[C@@H](O)C[C@]3(C)[C@]2(C(=O)CO)O1` (some centres undefined) [Budesonide] as the molecule, how does the growth read?
A: Its growth is 0.247 ± 0.0047.

Q: For `COc1cc2ncnc(Nc3ccc(F)c(Cl)c3)c2cc1OCCCN1CCOCC1` [Gefitinib], which growth is on record?
A: Its growth is 0.24 ± 0.0039.

Q: How did the growth turn out when `C[C@H]1C[C@@H]2[C@H]([C@@H](O)C[C@@]3(C)[C@H]2CC[C@]3(O)C(=O)CO)[C@@]2(C)C=CC(=O)C=C12` [Methylprednisolone, 6-alpha] was run?
A: The growth was 0.243 ± 0.0096.

Q: `C[C@@H](O)[C@H]1C(=O)N2C(C(=O)O)=C(SCCNC=N)C[C@H]12` [Imipenem] was tested. Which growth did it give?
A: Its growth is 0.269 ± 0.0053.

Q: Which growth does the source give for `CC(=O)Oc1ccccc1C(=O)Nc1ncc([N+](=O)[O-])s1` [Nitazoxanide] here?
A: The growth was 0.0417 ± 0.00046.

Q: `CC[C@H](C)[C@H](N)C1=N[C@H](C(=O)N[C@@H](CC(C)C)C(=O)N[C@H](CCC(=O)O)C(=O)N[C@H](C(=O)N[C@H]2CCCCNC(=O)[C@H](CC(N)=O)NC(=O)[C@@H](CC(=O)O)NC(=O)[C@H](Cc3cnc[nH]3)NC(=O)[C@@H](Cc3ccccc3)NC(=O)[C@H]([C@@H](C)CC)NC(=O)[C@@H](CCCN)NC2=O)[C@@H](C)CC)CS1` [Bacitracin] was tested. Which growth did it give?
A: Its growth is 0.252 ± 0.0038.

Q: With `c1ccc([C@H]2CN3CCSC3=N2)cc1` [Levamisole hydrochloride] as the molecule, how does the growth read?
A: Its growth is 0.279 ± 0.005.

Q: `CN(Cc1cnc2nc(N)nc(N)c2n1)c1ccc(C(=O)N[C@@H](CCC(=O)O)C(=O)O)cc1` (racemic) [Amethopterin (R,S)] was tested. Which growth did it give?
A: The growth was 0.224 ± 0.011.

Q: With `CCOC(=O)C1=C[C@]2(CC)CCCN3CCc4c(n1c1ccccc41)[C@@H]32` [Vinpocetine] as the molecule, how does the growth read?
A: The growth was 0.25 ± 0.0089.

Q: With `COc1ccccc1O` [Guaiacol] as the molecule, how does the growth read?
A: Its growth is 0.2742 ± 0.0019.

Q: `CC(=O)Oc1ccccc1C(=O)O` [Acetylsalicylic acid] was tested. Which growth did it give?
A: The growth was 0.292 ± 0.014.

Q: `C[C@]12CC[C@@H]3c4ccc(O)cc4C[C@@H](CCCCCCCCC[S+]([O-])CCCC(F)(F)C(F)(F)F)[C@H]3[C@@H]1CC[C@@H]2O` (some centres undefined) [Fulvestrant] was tested. Which growth did it give?
A: Its growth is 0.27 ± 0.009.

Q: `CC(=O)O[C@H]1C[C@@H]2CC[C@@H]3[C@H](CC[C@@]4(C)[C@H]3C[C@H]([N+]3(C)CCCCC3)[C@@H]4OC(C)=O)[C@@]2(C)C[C@@H]1N1CCCCC1` [Vecuronium bromide] was tested. Which growth did it give?
A: Its growth is 0.0482 ± 0.00074.

Q: With `NS(=O)(=O)c1cc(C2(O)NC(=O)c3ccccc32)ccc1Cl` (centres undefined) [Chlorthalidone] as the molecule, how does the growth read?
A: Its growth is 0.255 ± 0.0039.

Q: For `CC[C@H]1OC(=O)[C@H](C)[C@@H](O[C@H]2C[C@@](C)(OC)[C@@H](O)[C@H](C)O2)[C@H](C)[C@@H](O[C@@H]2O[C@H](C)C[C@H](N(C)C)[C@H]2O)[C@](C)(O)C[C@@H](C)CN(C)[C@H](C)[C@@H](O)[C@]1(C)O` [Azithromycin], which growth is on record?
A: Its growth is 0.03977 ± 0.00031.

Q: `CC(=O)N(CC(O)CN(C(C)=O)c1c(I)c(C(=O)NCC(O)CO)c(I)c(C(=O)NCC(O)CO)c1I)c1c(I)c(C(=O)NCC(O)CO)c(I)c(C(=O)NCC(O)CO)c1I` (centres undefined) [Iodixanol] was tested. Which growth did it give?
A: Its growth is 0.26 ± 0.0054.

Q: With `CN1CCN2c3ccccc3Cc3ccccc3C2C1` (centres undefined) [Mianserine hydrochloride] as the molecule, how does the growth read?
A: The growth was 0.283 ± 0.017.

Q: `Clc1ccc2nsnc2c1NC1=NCCN1` [Tizanidine HCl] was tested. Which growth did it give?
A: Its growth is 0.262 ± 0.00087.

Q: Which growth does the source give for `CC(=O)[C@H]1CC[C@H]2[C@@H]3CCC4=CC(=O)CC[C@]4(C)[C@H]3CC[C@]12C` [Progesterone] here?
A: The growth was 0.234 ± 0.01.

Q: Which growth does the source give for `C#Cc1cccc(Nc2ncnc3cc(OCCOC)c(OCCOC)cc23)c1` [Erlotinib] here?
A: The growth was 0.236 ± 0.0081.

Q: `Nc1cc(-c2ccncc2)c[nH]c1=O` [Amrinone] was tested. Which growth did it give?
A: Its growth is 0.277 ± 0.017.

Q: `COc1cc2nc(N3CCN(C(=O)C4COc5ccccc5O4)CC3)nc(N)c2cc1OC` (centres undefined) [Doxazosin mesylate] was tested. Which growth did it give?
A: The growth was 0.0476 ± 0.00044.

Q: How did the growth turn out when `CN1CCN(CCCN2c3ccccc3Sc3ccc(S(=O)(=O)N(C)C)cc32)CC1` [Thioproperazine dimesylate] was run?
A: The growth was 0.196 ± 0.0078.

Q: Which growth does the source give for `O=c1[nH]c(=O)n([C@H]2C[C@H](O)[C@@H](CO)O2)cc1C(F)(F)F` [Trifluridine] here?
A: The growth was 0.0994 ± 0.0099.

Q: For `COc1ccc2cc(CCC(C)=O)ccc2c1` [Nabumetone], which growth is on record?
A: The growth was 0.2236 ± 0.0013.

Q: How did the growth turn out when `CCN(CC)CCNC(=O)c1cc(Br)c(N)cc1OC` [Bromopride] was run?
A: Its growth is 0.256 ± 0.0069.

Q: How did the growth turn out when `O=C1C(O)=C(O)C(=O)C(O)=C1O` [Tetrahydroxy-1,4-quinone hydrate] was run?
A: The growth was 0.275 ± 0.0064.
